Data on 92 compounds can be found in PubChem BioAssay AID485344 (National Center for Advancing Translational Sciences (NCATS), 2010).

In all, about 340,000 compounds went through this assay and about 6,900 (2%) were called active. The sample as a whole holds a higher share of actives than the screen did. A number with no mark means an inactive call. No stated cut-off is given here; in the data, active means inhibition above about 30%; inactive means below that, where a call was filed.

The target in the assay is D(2) dopamine receptor (Homo sapiens) (UniProt P14416). As to the kind of experiment: HTS Assay for Allosteric Antagonists of the Human D2 Dopamine Receptor: Primary Screen for Antagonists. Further: 0% is about no effect. The conditions noted are these: HEK293 TREx D2 cells, calcium flux, dopamine EC80; at 10 µM; stronger effect = higher value. Summed up: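 Tetracycline-induced HEK293 T-REx cells expressing D2 force-coupled to calcium signalling were dye-loaded, exposed to compound for 180 s, then challenged with an EC80 of dopamine; calcium flux was followed kinetically for a further 180 s.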
D(2) dopamine receptor (Homo sapiens), sequence (P14416 whole entry, looked up): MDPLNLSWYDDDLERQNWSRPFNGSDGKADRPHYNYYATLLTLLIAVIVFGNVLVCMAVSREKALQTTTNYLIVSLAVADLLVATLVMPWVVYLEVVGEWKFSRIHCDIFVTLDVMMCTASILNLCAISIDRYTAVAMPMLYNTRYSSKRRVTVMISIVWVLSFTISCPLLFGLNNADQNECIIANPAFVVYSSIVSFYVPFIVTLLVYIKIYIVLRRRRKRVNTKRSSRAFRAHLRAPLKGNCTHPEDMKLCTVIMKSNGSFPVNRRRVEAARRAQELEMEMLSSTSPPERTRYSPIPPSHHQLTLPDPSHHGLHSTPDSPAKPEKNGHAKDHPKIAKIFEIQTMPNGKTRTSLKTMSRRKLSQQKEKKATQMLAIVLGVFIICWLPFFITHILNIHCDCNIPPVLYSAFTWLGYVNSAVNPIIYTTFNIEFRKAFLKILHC
In general terms: Calcium flux is commonly read through the fluorescence of an indicator in the cells.
On to `Cc1ccc(S(=O)(=O)N2CCOCC2)cc1C(=O)Nc1ccccc1N1CCCC1`, for which the inhibition is 3.22%.

With `CC(=O)N/C(=C/c1ccc(Cl)cc1)C(=O)NCCc1c[nH]c2ccccc12`, the inhibition was 31% (active).

As to `Cc1csc(SCC(=O)N(c2ccccc2)C(C)C)n1`, the inhibition was -0.577%.

As to `Cc1cc(C)n2nc(C(=O)OCC(=O)N(CCC#N)c3ccc(F)cc3)nc2n1`, the inhibition is -5.33%.

In the case of `Cc1ccc(N2C(=O)C3C4C=CC(CC4)C3C2=O)cc1Cl` (configuration not stated), the inhibition is -11.1%.

Regarding `Cc1ccnc(Nc2nc3ccccc3s2)n1`, the inhibition was 39.5% (active).

With `CCCCn1c(N)c(N(CCC(C)C)C(=O)c2ccc(COc3ccccc3)o2)c(=O)[nH]c1=O`, the inhibition is -9.11%.

For the compound `COc1ccccc1S(=O)(=O)NCc1ccc(C(=O)N(C)Cc2ccc(F)cc2)cc1`, the inhibition was -9.99%.

Turning to `CCOc1ccc(NC(=O)CN(C)C(=O)CCSc2ccc(F)cc2)cc1OCC`, the inhibition is -8.24%.

In the case of `N#CCc1ccc(OC(=O)c2cccnc2)cc1`, the inhibition is 0.882%.

For the compound `CC(C)(CNC(=O)CNC(=O)C1CCCCC1)N1CCOCC1`, the inhibition was -45.4%.

Regarding `COc1ccc(S(=O)(=O)N2CCOCC2)cc1NC(=O)c1ccc(OCC(C)C)c(OC)c1`, the inhibition was -9.24%.

Take `O=C(COC(=O)Cc1ccc(Br)cc1)Nc1ccc(N2CCOCC2)cc1`: the inhibition was 22.4%.

As for `CN(CC(=O)Nc1ccc(Cl)cc1)CC(=O)Nc1cccc2ccccc12`, the inhibition was -6.32%.

In the case of `Cc1ccc(NC(=O)Cc2nc(COC(=O)C(C)NS(=O)(=O)c3ccc(C)cc3)cs2)cc1` (configuration not stated), the inhibition is 2.42%.

For `CCN1CCN(C(=O)N[C@@H](C(=O)N[C@@H]2C(=O)N3C(C(=O)O)=C(CSc4nnnn4C)CS[C@H]23)c2ccc(O)cc2)C(=O)C1=O`, the inhibition is -6.07%.

For `O=C(Nc1ccccc1)c1nnsc1S(=O)(=O)c1ccc(Cl)cc1`, the inhibition is 35.7% (active).

For `COc1cc(C2C(C#N)=C(C)NC3=C2C(=O)CC(C)(C)C3)ccc1O` (configuration not stated), the inhibition was -7.78%.

As to `O=C(C(c1ccccc1)c1ccccc1)N1CCN(CC(O)COc2ccccc2)CC1` (configuration not stated), the inhibition is 19.3%.

As to `O=C(CN1CCN(c2ccc(O)cc2)CC1)Nc1cc(S(=O)(=O)N2CCOCC2)ccc1Cl`, the inhibition was -10.8%.

As for `O=C(CN1CCN(S(=O)(=O)c2cccc(Cl)c2)CC1)N1CCCCC1`, the inhibition is 14%.

Regarding `O=C(Nc1ccc(N2CCOCC2)c(Cl)c1)c1ccc(S(=O)(=O)N2CCOCC2)cc1`, the inhibition was 34.4% (active).

With `COc1ccc(NC(=O)c2sc(N)nc2-c2ccccc2)cc1`, the inhibition was -6.34%.

For the compound `CC1CCCN(C(=O)c2cc(-c3ccco3)nc3ccccc23)C1` (configuration not stated), the inhibition was -3.9%.

Regarding `CN(Cc1cccs1)C(=O)CN1C(=O)c2ccccc2S1(=O)=O`, the inhibition is -30.6%.

For the compound `O=C(NCCC1CCCCN1S(=O)(=O)c1ccc(Cl)cc1)C(=O)NCc1ccco1` (configuration not stated), the inhibition is -13.3%.

Regarding `COc1ccc(N2CCN(C(=O)CCNC(=O)c3ccc(Br)cc3)CC2)cc1`, the inhibition was -5.34%.

In the case of `CS(=O)(=O)N(CC(=O)N1CCCCCC1)c1cccc(Cl)c1Cl`, the inhibition is -0.797%.

With `Cc1ccc(C)c(NC(=O)C(c2ccccc2)N2CCN(CC(=O)NC3CC3)CC2)c1` (configuration not stated), the inhibition is 5.16%.

As for `O=C(NCCS(=O)(=O)N1CCN(c2ccccc2)CC1)c1ccco1`, the inhibition was 9.95%.

Turning to `COc1ccccc1CNC(=O)C1CCN(c2nc3ccccc3o2)CC1`, the inhibition is 9.79%.

In the case of `Brc1ccc(CN2CC[C@H]3C=CCc4cccc(c43)C2)cc1`, the inhibition is -16.8%.

In the case of `O=[N+]([O-])c1ccc(S(=O)(=O)Nc2cccc(-c3ccc(N4CCCC4)nn3)c2)cc1`, the inhibition is -6.06%.

Take `NC(=O)CSc1c[nH]c2ccccc12`: the inhibition is -9.76%.

Turning to `CCOC(=O)COc1ccc(Cl)cc1C1NC(=O)NC(C)=C1C(C)=O` (configuration not stated), the inhibition was 30.8% (active).

As to `CCOc1ccccc1N1CCN(C(=O)COc2ccc3c(C)cc(=O)oc3c2)CC1`, the inhibition was 20.8%.

With `Cc1[nH]c2ccccc2c1C(=O)C(C)Sc1nnc(C2CC2)o1` (configuration not stated), the inhibition was -40.9%.

Consider `O=S(=O)(c1ccc(OCC(O)CN2CCN(c3ccccc3Cl)CC2)cc1)N1CCOCC1` (configuration not stated), for which the inhibition is -9.57%.

For the compound `Cn1c(CCN2CCCCCC2)nc2cc(NC(=O)Nc3ccccc3)ccc21`, the inhibition was 0.502%.

Regarding `C=C(C)COc1ccc(-c2nc(N)ncc2-c2ccccc2OC)c(O)c1`, the inhibition is -11.9%.

For the compound `COc1ccc(S(=O)(=O)N2CCN(CC(=O)NCC3(N4CCOCC4)CCCCC3)CC2)cc1`, the inhibition was -1.88%.

Turning to `Cc1ccc2oc(=O)c3cnn(CC(=O)N4CCCCCC4)c3c2c1`, the inhibition is -0.561%.

On to `CC(O)c1nc2c(c(=O)n(C)c(=O)n2C)n1C` (configuration not stated), for which the inhibition was 0.261%.

On to `COc1ccc(N2CCN(Cc3nnc(-c4ccccc4)o3)CC2)cc1`, for which the inhibition was 9.11%.

As to `COc1ccc(CNC(=O)COc2ccccc2C(=O)c2cnn(-c3ccccc3)c2)cc1OC`, the inhibition was 7.52%.

`CC1Cc2ccccc2N1C1=CC(=O)CC(C)(C)C1` (configuration not stated): the inhibition is 3.51%.

Regarding `CC(=O)N1c2ccc(S(=O)(=O)NCCC(=O)N(C)C3CCCCC3)cc2CC1C` (configuration not stated), the inhibition is -4.33%.

For the compound `O=C(COc1ccccc1Cl)N1N=C(c2cccs2)CC1c1ccco1` (configuration not stated), the inhibition is 5.49%.

For the compound `Cc1ccc(S(=O)(=O)N(C)C)cc1NC(=O)C(C)OC(=O)c1ccc2ccccc2n1` (configuration not stated), the inhibition was 5.2%.

As for `CC(=O)NC12CC3CC(C1)CC(C(=O)N1CCN(C(=O)c4ccco4)CC1)(C3)C2`, the inhibition was -36.2%.

Turning to `Cc1ccc(NC(=O)OCCNC(=O)c2ccncc2)cc1`, the inhibition is -36.9%.

In the case of `COc1ccc(C)cc1S(=O)(=O)Nc1cc2c3c(c1)CCC(=O)N3CCC2`, the inhibition is 6.3%.

In the case of `Cc1n[nH]c(=O)c2c(NC(=O)CSc3cc(Cl)ccc3Cl)oc(C)c12`, the inhibition is 10%.

In the case of `Cc1c(C(=O)Nc2cccc(-c3nnc4n3CCCCC4)c2)oc2ccccc12`, the inhibition was 60% (active).

Turning to `Clc1cccc(Cl)c1OCCOCCNCc1ccccc1`, the inhibition is 53% (active).

For `CCC(C)CCN1CCN=C1N(C)C` (configuration not stated), the inhibition was -4.14%.

Consider `CC(C)OCCCNc1ncnc2c1[nH]c1ccc(F)cc12`, for which the inhibition is -11.8%.

Take `N/C(=N\OC(=O)c1ccc2c(c1)OCO2)c1ccc(Br)cc1`: the inhibition is 46.1% (active).

On to `COC(=O)[C@@H](NC(=O)Nc1cc(Cl)ccc1C)C(C)C`, for which the inhibition is 18.4%.

As for `O=C(c1cc2sccc2n1Cc1ccc(F)cc1)N1CCc2ccccc21`, the inhibition is -20.3%.

Regarding `Cc1ccc(NC(=S)NC(=O)/C=C/c2ccc(Cl)cc2)cc1`, the inhibition is -2.32%.

For the compound `CC(C)(C)OC(=O)N[C@H](C(=O)OC(C)(C)C)c1ccc(Br)cc1`, the inhibition is -2.43%.

`O=C(c1ccco1)N1CCN(C(=O)c2ccc(COc3ccc(F)cc3)o2)CC1`: the inhibition is 1.11%.

For `CCCc1ccc(C(=O)COC(=O)CN2C(=O)NC3(CCCCC3C)C2=O)cc1` (configuration not stated), the inhibition was -19.2%.

On to `COc1ccccc1/C=C/C=N/NC(=O)CN1CCN(Cc2ccccc2)CC1`, for which the inhibition was -10.7%.

Regarding `COc1ccccc1C(=O)COC(=O)CSCC(=O)Nc1cc(C)on1`, the inhibition is 14.3%.

In the case of `Nc1c(N(CCCO)C(=O)C2CCCC2)c(=O)[nH]c(=O)n1Cc1ccccc1`, the inhibition was 10.6%.

Consider `COc1ccc(C(=O)Nc2cc(C)ccc2NC(=O)COc2ccccc2)cc1`, for which the inhibition is 44.4% (active).

Turning to `CC(C)c1ccc(NC(=O)Cn2ncc3ccccc32)cc1`, the inhibition was 32.4% (active).

With `COC(=O)Cc1ccc(OC(=O)C2CCN(S(=O)(=O)c3ccc(OC)c(OC)c3)CC2)cc1`, the inhibition is -7.28%.

In the case of `N#Cc1ccc(C2=CC(=O)C[C@H](c3ccc(Cl)cc3)C2)cc1`, the inhibition was -1.65%.

`COc1ccccc1C(=O)NCC(=O)NCCSc1ccc(Br)cc1`: the inhibition was -18.2%.

`Cc1ccc2cc(CCNC(=O)c3c(-c4ccccc4Cl)noc3C)c(=O)[nH]c2c1`: the inhibition was 34% (active).

As to `OCCNCCOc1ccc(Cl)c(Cl)c1`, the inhibition was 33.4% (active).

Consider `CC(C)C(=O)NCc1cc(-c2ccc(Cl)cc2)no1`, for which the inhibition was 41.7% (active).

Regarding `O=C(NNC(=O)c1cc(-c2ccccc2Cl)nc2ccccc12)c1csc(N2CCOCC2)n1`, the inhibition is 4.74%.

Regarding `Cc1ccc(CN2CC(C(=O)NNC(=O)Cn3ccc(C(F)(F)F)n3)CC2=O)cc1` (configuration not stated), the inhibition was 9.85%.

Consider `Cc1ccc(C2C3=C(Nc4[nH]n(-c5ccccc5)c(=O)c42)c2ccccc2C3=O)cc1` (configuration not stated), for which the inhibition was -28.5%.

Regarding `OCCC1CN(Cc2ccc(Oc3ncccn3)cc2)CCN1CCc1ccccc1` (configuration not stated), the inhibition is -20.6%.

In the case of `Cc1ccc(S(=O)(=O)N(CC(O)CN2C(=O)NC(C)(C)C2=O)c2cccc([N+](=O)[O-])c2)cc1` (configuration not stated), the inhibition is 30.4% (active).

Take `O=C(N[C@@H](Cc1ccccc1)C(=O)OCc1ccccc1)c1nc[nH]c1C(=O)NC1CCNCC1`: the inhibition was 76.1% (active).

On to `Cc1ccc(CNC(=O)c2cc(-c3ccccc3C)n(CC3CC(c4cccc([N+](=O)[O-])c4)=NO3)n2)cc1` (configuration not stated), for which the inhibition is 6.93%.

As for `C=CCSc1ccc(S(=O)(=O)N2CCN(C)CC2)cn1`, the inhibition was 6.94%.

Consider `CC(=O)Nc1ccc(SCC(=O)Nc2ccccc2Oc2ccccc2)cc1`, for which the inhibition is -7.41%.

For the compound `CCOc1ccc(S(=O)(=O)N2CCCCC2)cc1NC(=O)CN1CCCC1c1cccs1` (configuration not stated), the inhibition was 19.6%.

Turning to `CCc1nnc(NC(=O)CSc2nnc(Cc3ccccc3)n2-c2ccc(OC)cc2)s1`, the inhibition was 0.9%.

Turning to `CCCC(C)C(=O)OCC(=O)Nc1c(Br)cc(C)cc1Br` (configuration not stated), the inhibition is 39.9% (active).

As to `S=C(NCCCc1ccccc1)Nc1ccc(Br)cc1`, the inhibition was 3.8%.

With `CC(C)C[C@H](NC(=O)Nc1cccc(C(F)(F)F)c1)C(=O)O`, the inhibition is 7.87%.

As for `COc1ccc(CC2(CO)CCN(Cc3cnn(C)c3)CC2)cc1`, the inhibition is -4.17%.

Turning to `O=[N+]([O-])c1ccc(N2CCN(CC(O)COc3ccccc3)CC2)cc1` (configuration not stated), the inhibition is -9.55%.

As to `Cc1cc(C)cc(C(=O)N2CCN=C2SCc2ccc([N+](=O)[O-])cc2)c1`, the inhibition was -7.25%.

What is called inhibition is the relative decrease from the control value, in per cent.
